KCNQ2 enhance – potentiators of rat KCNQ2 potassium channel | AID 2239, 2010 | Potassium voltage-gated channel subfamily KQT member 2 (Rattus norvegicus), O88943 | hit rate 0.54% among 310,000 | CHO-K1 KCNQ2, FluxOR thallium flux fluorescence; hits give high values | B-score at 10 µM;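 active = fluorescence ratio B-score at least 3 SD of library B-scores, with initial fluorescence B-score within 3 of them, cut at about 5.3 in these data; same plate scores as AID 2156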;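 also: B-score of peak minus minimum over baseline fluorescence ratio after K+ and Tl+ stimulus; positive B-score means potentiation of KCNQ2 with more thallium influx and brighter signal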
KCNQ2 inh – rat KCNQ2 potassium channel inhibitors, primary screen, cell-based, CHO-K1, FluxOR thallium flux, B-score; hit rate 1.1% among 310,000; 20 min; hits give low values; B-score at 10 µM; Potassium voltage-gated channel subfamily KQT member 2 (Rattus norvegicus), O88943;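 active = fluorescence ratio B-score at most minus 3 library SDs, with starting brightness B-score within 2 library SDs, cut at about -5.5 in these data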
Kir21 confirm – mouse Kir2.1 channel blockers, retest, confirmation, cell-based, FluxOR thallium flux, duplicate; Tl flux remaining, % of negative control (hits give low values), % at 10 µM; shares compounds with KCNQ2 enhance; hit rate 41% among 2,300; Kir2.1-expressing cells, FluxOR thallium flux fluorescence; hits give low values;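 active = Primary-screen hit whose thallium flux fell at least 3 control SD below untreated wells in both duplicates, with normal baseline fluorescence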;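 also: 0% = blank wells without stimulus and 100% = stimulated no-compound controls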
HEK293 Tl flux – parental HEK293 activity in Kir2.1 inhibitor counter-screen; shares compounds with KCNQ2 enhance; parental HEK293 cells, FluxOR thallium flux fluorescence; 0% = unstimulated blank wells; FluxOR signal as % of negative control (100 = no effect), % at 10 µM; hit rate 19% among 2,300; AID 2105;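 active = dye signal at least 3 control SD above or below untreated wells in both duplicates, raw fluorescence within 3, either direction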;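 also: percent is based on the flux ratio of peak minus minimum fluorescence over baseline F0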
CHO-K1 ctr – nonspecific thallium flux increase in parental CHO-K1, confirmation, counter-screen for KCNQ2 potentiator project, cell-based, FluxOR thallium flux, duplicate. shares compounds with KCNQ2 enhance. parental CHO-K1 cells, FluxOR thallium flux fluorescence; zero = vehicle mean+3SD, 100% = vehicle-minus-blank window. activity increase over 3SD of controls, % at 10 µM. hit rate 43% among 1,200;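 active = signal rise of at least 3 SD above the untreated control mean, in both duplicate wells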;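 also: counter screen of KCNQ2 potentiator hits so any rise reflects channel-independent effects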
KCNQ1 pot spec – human KCNQ1 channel potentiation off-target, confirmation, selectivity assay for KCNQ2 potentiator project, cell-based, CHO, FluxOR thallium flux; shares compounds with KCNQ2 enhance; CHO KCNQ1 stable, FluxOR thallium flux fluorescence; beyond 3SD, as % of vehicle-control signal; activation over 3SD threshold, % at 10 µM; hit rate 28% among 1,200;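 active = fluorescence ratio rise of at least 3 SD of vehicle wells above their mean, in both replicate wells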;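 also: 0% = vehicle mean plus 3 SD and 100% = vehicle minus unstimulated blank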
Target sequence (P51787 whole entry, looked up): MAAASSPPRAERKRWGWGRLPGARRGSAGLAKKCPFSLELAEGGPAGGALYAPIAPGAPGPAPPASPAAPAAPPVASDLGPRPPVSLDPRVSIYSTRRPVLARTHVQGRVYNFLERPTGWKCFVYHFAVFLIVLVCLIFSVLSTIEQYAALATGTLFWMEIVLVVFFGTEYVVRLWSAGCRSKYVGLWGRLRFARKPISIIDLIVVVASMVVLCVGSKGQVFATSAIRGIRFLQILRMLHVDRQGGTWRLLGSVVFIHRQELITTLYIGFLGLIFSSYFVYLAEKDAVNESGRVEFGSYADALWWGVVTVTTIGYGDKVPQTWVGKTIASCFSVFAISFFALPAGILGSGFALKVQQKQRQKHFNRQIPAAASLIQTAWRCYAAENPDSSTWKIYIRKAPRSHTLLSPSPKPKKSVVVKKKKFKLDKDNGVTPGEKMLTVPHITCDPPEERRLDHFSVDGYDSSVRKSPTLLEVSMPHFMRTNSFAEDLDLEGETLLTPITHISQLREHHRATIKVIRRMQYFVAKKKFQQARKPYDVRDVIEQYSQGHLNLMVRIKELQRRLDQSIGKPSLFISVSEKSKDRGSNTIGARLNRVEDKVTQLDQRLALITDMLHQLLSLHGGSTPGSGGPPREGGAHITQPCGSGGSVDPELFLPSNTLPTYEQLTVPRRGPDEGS
KCNQ2 pot confirm – rat KCNQ2 channel potentiators, confirmation, cell-based, CHO, FluxOR thallium flux, duplicate; shares compounds with KCNQ2 enhance; CHO-KCNQ2 cells, FluxOR thallium flux fluorescence; potentiation, less the hit threshold, % at 10 µM; hit rate 68% among 1,200;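 active = fluorescence ratio rising 3 SD or more over the vehicle control mean in both replicates, plus primary screen hit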;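 also: peak minus minimum thallium fluorescence divided by baseline after K/Tl stimulus; 0% = vehicle mean plus 3 SD and 100% = vehicle minus unstimulated blank difference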
Kir2-1 sel – mouse Kir2.1 channel activation off-target, confirmation, selectivity assay for KCNQ2 potentiator project, cell-based, HEK293, FluxOR thallium flux | shares compounds with KCNQ2 enhance | HEK293 Kir2.1, FluxOR thallium flux fluorescence | activity over 3SD threshold, % at 10 µM | hit rate 2% among 1,200;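 active = fluorescence ratio rise of at least 3 SD above the vehicle-control mean, seen in both replicates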;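 also: 0% = vehicle mean plus 3 SD and 100% = vehicle minus no-stimulus blank window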
KCNQ2 W236L MoA – potentiators of retigabine-insensitive KCNQ2 W236L, mechanism study for KCNQ2 potentiator project, cell-based, rat KCNQ2 W236L, CHO, automated patch clamp; AID 2558, 2010; hit rate 10% among 940; automated patch clamp current; current increase over 3SD of negative controls (%), hits give high values, % at 25 µM; shares compounds with KCNQ2 enhance;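 active = current increase at least 3 SD of the untreated controls above them in both duplicate recordings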
Numbers without * were called inactive; i = inactive; nt = no result given. Compounds with a hit are over-represented: about 1.6% of the library has one in this group of screens.

SMILES	KCNQ2 enhance	KCNQ2 inh	Kir21 confirm	HEK293 Tl flux	others
Fc1cccc(-n2cc(-c3ccccc3)c3c(=S)nc[nH]c32)c1	2.8	i	nt	nt
C=CCn1c(SCc2ccccc2)nc2scc(-c3ccc(C)o3)c2c1=O	0.16	i	nt	nt
CCOC(=O)c1cc(C(C)(C)C)oc1CN	0.39	i	nt	nt
N#CC1=C(SCc2ccccc2)NC(=O)CC1c1ccccc1 (stereo not given)	nt	i	41%*	i
CSc1ccc(S(=O)(=O)NC(C)c2ccccc2)cc1 (stereo not given)	1.2	i	42%*	i
COc1ccc(N2CCN(C(=O)c3ccccc3N(C)S(=O)(=O)c3ccc(C)cc3)CC2)cc1	nt	i	nt	nt
Cc1ccc(C(=O)NNc2cc(N3CCCC3)nc(N3CCCC3)n2)cc1	10*	i	i	i	CHO-K1 ctr=96*;KCNQ1 pot spec=-16;KCNQ2 pot confirm=39*;Kir2-1 sel=-38;KCNQ2 W236L MoA=i
O=C(O)Cc1coc2ccc3ccccc3c12	0.01	i	nt	nt
COc1ccccc1/C=C/C(=O)NCC(=O)n1nc(C)cc1C	nt	i	nt	nt
Cc1ccc(OCC(O)CNCc2ccc(F)cc2)cc1 (stereo not given)	0.29	i	27%*	i
O=C(/C=C/c1cccs1)NCc1ccc2c(c1)OCO2	8.6*	i	i	i	CHO-K1 ctr=12*;KCNQ1 pot spec=-11;KCNQ2 pot confirm=1.0*;Kir2-1 sel=-40;KCNQ2 W236L MoA=i
CC(C)(C)CC(=O)Nc1ccc(Nc2ccccc2)cc1	6.3*	i	i	i	CHO-K1 ctr=133*;KCNQ1 pot spec=-21;KCNQ2 pot confirm=16*;Kir2-1 sel=-40;KCNQ2 W236L MoA=i
Cc1ccc(S(=O)c2snnc2C)cc1 (stereo not given)	nt	i	nt	nt
COC(=O)c1ccc2c(c1)C(C)(C)C(/C=C/c1ccc(O)cc1)=[N+]2C	nt	i	nt	nt
COc1ccc(CN(C)CC(O)COc2ccc(-c3ccccc3)cc2)cc1OC (stereo not given)	0.56	i	nt	nt
Cc1cccc(N2CCN(C(=O)NCc3ccc(F)cc3)CC2)c1C	1.5	i	nt	nt
Cc1cc(C)c(C)c(S(=O)(=O)NCC(=O)Nc2ccccc2F)c1C	nt	i	66%*	i
Clc1ccc(/C=C/c2nc3ccccc3[nH]2)cc1	nt	i	nt	nt
CCCCn1cnc2sc(-c3ccccc3)cc2c1=O	0.71	i	nt	nt
COc1ccc(C2(C)NC(=O)N(CC(=O)NCc3ccccc3)C2=O)cc1OC (stereo not given)	0.03	i	nt	nt
COc1ccc(S(=O)(=O)Nc2ccccc2SC)cc1C	nt	i	54%*	i
CCOC(=O)c1c(NS(=O)(=O)Cc2ccccc2)sc2c1CCCC2	nt	i	i	338%*
COc1cc(/C=N/NC(=O)c2ccc(CSc3nc4ccccc4[nH]3)cc2)ccc1O	nt	i	nt	nt
c1ccc(CCCNc2ncnc3nc[nH]c23)cc1	1.9	i	i	i
COc1ccc(NC(=O)CN2C(=O)NC(C)(c3ccccc3)C2=O)cc1Cl (stereo not given)	nt	i	nt	nt
SMILES	KCNQ2 enhance	KCNQ2 inh	Kir21 confirm	HEK293 Tl flux	others
Cc1ccc(-c2csc(=S)[nH]2)cc1	22*	i	i	538%*	CHO-K1 ctr=-23;KCNQ1 pot spec=23*;KCNQ2 pot confirm=84*;Kir2-1 sel=11*;KCNQ2 W236L MoA=i
Cc1ccc(C(C2=C(O)CC(C)(C)CC2=O)C2C(=O)CC(C)(C)CC2=O)o1 (stereo not given)	8.7*	i	nt	nt	CHO-K1 ctr=-17;KCNQ1 pot spec=54*;KCNQ2 pot confirm=1.5*;Kir2-1 sel=-58;KCNQ2 W236L MoA=46%*
CC(C)(C)OC(=O)N1CCCC1C(=O)NCCc1ccccc1 (stereo not given)	0.63	i	nt	nt
Cc1onc(-c2ccccc2Cl)c1C(=O)Nc1ccc(N2CCOCC2)cc1	nt	i	nt	nt
CC1CN(c2ccc([N+](=O)[O-])c(NCCOc3ccccc3)c2)CC(C)N1 (stereo not given)	nt	i	nt	nt
COn1c(-c2ccc(Cl)cc2)nc2ncccc21	0.65	i	nt	nt
CCN(c1ccccc1)S(=O)(=O)c1ccc(F)cc1	nt	i	54%*	i
COc1ccc(CC(=O)Nc2ccccc2N2CCCC2)cc1	0.91	i	62%*	i
CC(C)C(NC(=O)c1ccco1)C(=O)NCc1ccc(C(=O)O)cc1 (stereo not given)	0.46	i	nt	nt
CN(NS(=O)(=O)c1ccc(F)cc1)c1ncc(C(F)(F)F)cc1Cl	0.59	i	nt	nt
CCC(C)[C@H](NC(=O)C1CC(=O)N(c2ccc3c(c2)OCO3)C1)C(=O)NC1CCCCC1 (stereo not given in full)	0.02	i	nt	nt
Oc1c(Cl)cc(Cl)cc1Sc1cc(Cl)cc(Cl)c1O	45*	i	i	375%*	CHO-K1 ctr=47*;KCNQ1 pot spec=-3;KCNQ2 pot confirm=223*;Kir2-1 sel=-30;KCNQ2 W236L MoA=i
NC(=O)c1nsc(C(=O)N(c2ccc3c(c2)OCCO3)C(C(=O)NCC2CCCO2)c2ccc(F)cc2)c1N (stereo not given)	1.3	i	nt	nt
CC(C)CCN1C(Nc2ccccc2)=NC[C@@H]1Cc1ccccc1	nt	i	nt	nt
O=C(CCS(=O)(=O)Cc1ccccc1)Nc1ncc([N+](=O)[O-])s1	nt	i	nt	nt
CC1(c2ccccc2)CC(C)(C)N2C(=O)C3(C(C#N)=C(N)Oc4cc(O)ccc43)c3cccc1c32 (stereo not given)	2.5	i	nt	nt
COCC(=O)N1CCC(Oc2ccc(C(=O)NCc3cc(C(C)C)no3)cc2)CC1	nt	i	nt	nt
Cc1cccc(N2CC(C(=O)Nc3nnc(SCc4ccccn4)s3)CC2=O)c1 (stereo not given)	0.07	i	nt	nt
Fc1ccc(C(CCNCc2ccccn2)c2ccc(Cl)cc2)cc1 (stereo not given)	nt	i	34%*	i
CC(=O)N(Cc1ccccc1)c1c(N)nc(N)[nH]c1=O	0.94	i	nt	nt

Assay outcomes from PubChem.
